Laboratory results: PubChem BioAssay (EPA / NIEHS)
Records with an inconclusive call do not appear. The source made the active and inactive calls. The calls were made as follows, unless noted: active = hit-call score of the fitted dose curve at least 0.9, where 1 is the maximum; inactive = score below 0.9.

Assays:
[1] = target: Paired box protein Pax-6 (Homo sapiens) (UniProt P26367); test: ATG_Pax6_CIS: Attagene CIS-FACTORIAL HepG2 Assay for human Paired Box 6 (PAX6) (AID 2282956); conditions: HepG2 CIS-FACTORIAL PAX6 reporter transcription, RNA readout; actives raise or lower the signal
Procedure, shortened: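 DMSO-referenced bidirectional fits of reporter mRNA fluorescence; HepG2 with transient cis-promoter MRTUs, 24 h post-dose, RT-PCR plus capillary electrophoresis detection.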

[2] = ATG_RORE_CIS: Attagene CIS-FACTORIAL HepG2 Assay for human RAR-related Orphan Receptor Element (RORE) (AID 2282959); conditions: HepG2 Attagene cis-factorial RORE reporter, mRNA; actives raise or lower the signal
Procedure, shortened: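 Transient MRTU transfection of human HepG2 liver cells (FuGene 6); 24 h compound exposure; TriZol RNA, oligo(dT) RT, PCR, FAM labeling, HpaI cut, CE fragment analysis. DMSO = negative control/baseline.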

[3] = ATG_Sox_CIS: Attagene CIS-FACTORIAL HepG2 Assay for human SRY-box transcription factor (SOX) (AID 2282960); conditions: HepG2 Attagene cis-factorial SOX reporter, mRNA; actives raise or lower the signal
Procedure, shortened: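 Endogenous factor activity in human liver HepG2 cells carrying transfected cis-regulated reporter units. RNA taken 24 h post-dose, reverse-transcribed, PCR-amplified and sized by capillary electrophoresis. Gain or loss of signal fitted relative to DMSO.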

[4] = target: Transcription factor Sp1 (Homo sapiens) (UniProt P08047); test: ATG_Sp1_CIS: Attagene CIS-FACTORIAL HepG2 Assay for human Specificity Protein 1 (Sp1) (AID 2282961); conditions: HepG2 Sp1 cis-reporter transcription, actives raise or lower the signal
Procedure, shortened: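 Transient MRTU-transfected HepG2, 24 h compound exposure. Total RNA → oligo(dT) RT → PCR of reporter → 6-FAM primer extension → HpaI digest → CE. Endpoint fitted both directions vs DMSO.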

[5] = ATG_SREBP_CIS: Attagene CIS-FACTORIAL HepG2 Assay for human Sterol Regulatory Element Binding (SREBP) (AID 2282962); conditions: HepG2 Attagene cis-factorial SREBP reporter, mRNA; actives raise or lower the signal
Procedure, shortened: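 In this cis-format assay, HepG2 liver cells express reporters controlled by promoter elements responsive to native transcription factors. Exposure lasts 24 h; reporter mRNA fluorescence from capillary electrophoresis gives the signal, fitted bidirectionally against DMSO.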

[6] = target: Signal transducer and activator of transcription 3 (Homo sapiens) (UniProt P40763); test: ATG_STAT3_CIS: Attagene CIS-FACTORIAL HepG2 Assay for human Signal Transducer and Activator of Transcription 3 (STAT3) (AID 2282963); conditions: HepG2, Attagene cis-factorial STAT3 reporter transcription; actives raise or lower the signal
Procedure, shortened: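 Readout is reporter transcript quantified by RT-PCR and capillary electrophoresis, with 6-FAM primer extension and HpaI digestion. Total RNA is taken 24 h after dosing transiently transfected HepG2 carrying cis-regulated reporter units. Bidirectional fit against DMSO.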

[7] = ATG_TA_CIS: Attagene CIS-FACTORIAL HepG2 Assay for human TA Basal Promoter (AID 2282964); conditions: HepG2 Attagene CIS-factorial TA basal promoter reporter; actives raise or lower the signal
Procedure, shortened: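 Background internal-marker endpoint from a 52-component HepG2 cis-reporter panel. Cells treated 24 h; reporter transcripts quantified via RT-PCR and CE fluorescence against DMSO baseline.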

[8] = ATG_TCF_b_cat_CIS: Attagene CIS-FACTORIAL HepG2 Assay for human T-Cell-Factor with beta-catenin (TCF/b-cat) (AID 2282965); conditions: HepG2 TCF/beta-catenin cis-reporter transcription, actives raise or lower the signal
Procedure, shortened: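 Endogenous TCF/LEF activity read as reporter transcript level via RT-PCR and capillary electrophoresis fluorescence in transfected HepG2, 24 h exposure; gain or loss of signal fitted against DMSO controls.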

[9] = ATG_TAL_CIS: Attagene CIS-FACTORIAL HepG2 Assay for human TAL Basal Promoter (AID 2282966); conditions: HepG2 Attagene cis-factorial TAL promoter reporter; actives raise or lower the signal;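 also: background control endpoint measuring basal TAL promoter reporter mRNA not a specific factor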
Procedure, shortened: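 Background-control endpoint: basal TAL promoter reporter transcripts in transiently transfected HepG2, measured 24 h after dosing. Read-out by RT-PCR with fluorescent primer extension and capillary electrophoresis; gain or loss of signal fitted relative to DMSO.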

[10] = ATG_TGFb_CIS: Attagene CIS-FACTORIAL HepG2 Assay for human Transforming Growth Factor (TGF) (AID 2282967); conditions: HepG2 Attagene CIS TGFb reporter, mRNA transcription; actives raise or lower the signal
Procedure, shortened: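 Liver HepG2 line, cis-factorial reporter panel, 24 h dosing. Quantitation: RT-PCR products labeled with 6-FAM, cut with HpaI, resolved by capillary electrophoresis; DMSO-referenced bidirectional analysis.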

[11] = target: Nuclear receptor subfamily 1 group I member 3 (Homo sapiens) (UniProt Q14994); test: ATG_CAR_TRANS: Attagene TRANS-FACTORIAL HepG2 Assay for human Constitutive Androstane Receptor (CAR) (AID 2282969; active = hit-call score of the fitted dose curve at least 0.9, where 1 is the maximum;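 also: activators raise reporter mRNA above DMSO so AC50 marks induction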); conditions: HepG2 Attagene TRANS-FACTORIAL CAR reporter
Procedure, shortened: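 Signal is reporter mRNA induction relative to DMSO, measured 24 h after dosing by RT-PCR with fluorescent primer extension and capillary electrophoresis. Human HepG2 liver cells carried transiently transfected chimeric NR-Gal4/GAL4-UAS reporter constructs.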

[12] = target: Estrogen receptor (Homo sapiens) (UniProt P03372); test: ATG_ERa_TRANS: Attagene TRANS-FACTORIAL HepG2 Assay for human Estrogen Receptor alpha (ERa) (AID 2282970; active = hit-call score of the fitted dose curve at least 0.9, where 1 is the maximum); conditions: HepG2 Attagene TRANS ERa GAL4 reporter, mRNA
Procedure, shortened: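 Reporter transcripts were measured 24 h after dosing by RT-PCR with fluorescent primer extension and capillary electrophoresis. The system is transiently transfected HepG2 expressing exogenous NR-Gal4 chimeras driving GAL4-UAS reporters; DMSO is the baseline.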

[13] = target: Steroid hormone receptor ERR1 (Homo sapiens) (UniProt P11474); test: ATG_ERRa_TRANS: Attagene TRANS-FACTORIAL HepG2 Assay for human Estrogen-Related Receptor alpha (ERRa) (AID 2282971; active = hit-call score of the fitted dose curve at least 0.9, where 1 is the maximum); conditions: HepG2 Attagene TRANS reporter, ERRa transactivation
Procedure, shortened: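 Reporter transcripts from ERRa-Gal4 chimera activity measured in transiently transfected human HepG2 cells 24 hours after dosing, using RT-PCR with 6-FAM primer extension, HpaI digestion and capillary electrophoresis; DMSO is baseline.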

[14] = target: X-box-binding protein 1 (Homo sapiens) (UniProt P17861); test: ATG_Xbp1_CIS: Attagene CIS-FACTORIAL HepG2 Assay for human X-box Binding Protein 1 (XBP1) (AID 2282972); conditions: HepG2 XBP1 cis-element reporter, Attagene multiplex; actives raise or lower the signal
Procedure, shortened: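 Changes in reporter transcript abundance, read by RT-PCR and capillary electrophoresis, reflect endogenous transcription factor activity. Transfected HepG2 cells received compound for 24 hours; DMSO defined baseline for bidirectional analysis.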

[15] = ATG_M_19_TRANS: Attagene TRANS-FACTORIAL HepG2 Assay for M19 Transcription Factor (Internal Marker) (AID 2282974; active = hit-call score of the fitted dose curve at least 0.9, where 1 is the maximum); conditions: HepG2 Attagene TRANS-FACTORIAL M19 internal marker reporter
Procedure, shortened: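 Fluorescence of 6-FAM-labelled reporter cDNA fragments, separated by capillary electrophoresis, served as the readout. These derived from HepG2 cells carrying transfected GAL4-UAS reporter units after 24 h dosing, with DMSO as negative control.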

[16] = ATG_PPRE_CIS: Attagene CIS-FACTORIAL HepG2 Assay for human Peroxisome Proliferator-activated Response Element (PPRE) (AID 2282958); conditions: HepG2 PPRE cis-element reporter, Attagene transcription factor profiling; actives raise or lower the signal
Procedure, shortened: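 HepG2, transient MRTU transfection (cis promoter elements, endogenous TFs). 24 h dosing. RNA → oligo(dT) RT → PCR → 6-FAM primer extension → HpaI digest → CE. Bidirectional fit vs DMSO.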

[17] = ATG_VDRE_CIS: Attagene CIS-FACTORIAL HepG2 Assay for human Vitamin D Receptor Element (VDRE) (AID 2282968); conditions: HepG2 VDRE cis-reporter transcription, actives raise or lower the signal
Procedure, shortened: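 Readout is VDRE-driven reporter mRNA reflecting endogenous factor activity in human HepG2 cells, sampled 24 h post-dose. Quantification used labelled RT-PCR products separated by capillary electrophoresis; bidirectional analysis relative to DMSO.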

[18] = ATG_GAL4_TRANS: Attagene TRANS-FACTORIAL HepG2 Assay for GAL4 (Internal Marker) (AID 2282976; active = hit-call score of the fitted dose curve at least 0.9, where 1 is the maximum); conditions: HepG2 Attagene TRANS GAL4 internal marker reporter
Procedure, shortened: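 In transfected human HepG2 liver cells dosed 24 h, GAL4 reporter mRNA serves as a baseline marker. Detection by RT-PCR with fluorescent capillary electrophoresis, activity fitted upward relative to DMSO.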

Measured: AC50

Paired box protein Pax-6 (Homo sapiens), sequence (P26367 whole entry, looked up): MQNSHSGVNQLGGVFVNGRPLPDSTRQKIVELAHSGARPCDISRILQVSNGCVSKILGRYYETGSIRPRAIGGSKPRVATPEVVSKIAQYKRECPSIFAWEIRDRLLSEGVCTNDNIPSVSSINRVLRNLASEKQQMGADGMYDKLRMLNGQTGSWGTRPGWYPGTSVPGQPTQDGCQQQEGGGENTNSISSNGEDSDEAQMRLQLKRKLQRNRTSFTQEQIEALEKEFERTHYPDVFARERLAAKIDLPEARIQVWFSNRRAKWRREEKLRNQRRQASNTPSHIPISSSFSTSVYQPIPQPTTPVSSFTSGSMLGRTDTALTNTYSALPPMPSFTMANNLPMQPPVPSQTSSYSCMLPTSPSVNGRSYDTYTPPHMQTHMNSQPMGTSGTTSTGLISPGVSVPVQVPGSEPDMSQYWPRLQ
X-box-binding protein 1 (Homo sapiens), sequence (P17861 whole entry, looked up): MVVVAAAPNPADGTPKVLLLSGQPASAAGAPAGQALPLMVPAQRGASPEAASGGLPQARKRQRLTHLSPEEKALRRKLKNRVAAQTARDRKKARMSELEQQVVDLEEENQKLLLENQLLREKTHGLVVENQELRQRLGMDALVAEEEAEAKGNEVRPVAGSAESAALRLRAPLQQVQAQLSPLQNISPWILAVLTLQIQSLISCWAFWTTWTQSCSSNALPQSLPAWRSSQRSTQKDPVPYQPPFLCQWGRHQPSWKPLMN
Transcription factor Sp1 (Homo sapiens), sequence (P08047 whole entry, looked up): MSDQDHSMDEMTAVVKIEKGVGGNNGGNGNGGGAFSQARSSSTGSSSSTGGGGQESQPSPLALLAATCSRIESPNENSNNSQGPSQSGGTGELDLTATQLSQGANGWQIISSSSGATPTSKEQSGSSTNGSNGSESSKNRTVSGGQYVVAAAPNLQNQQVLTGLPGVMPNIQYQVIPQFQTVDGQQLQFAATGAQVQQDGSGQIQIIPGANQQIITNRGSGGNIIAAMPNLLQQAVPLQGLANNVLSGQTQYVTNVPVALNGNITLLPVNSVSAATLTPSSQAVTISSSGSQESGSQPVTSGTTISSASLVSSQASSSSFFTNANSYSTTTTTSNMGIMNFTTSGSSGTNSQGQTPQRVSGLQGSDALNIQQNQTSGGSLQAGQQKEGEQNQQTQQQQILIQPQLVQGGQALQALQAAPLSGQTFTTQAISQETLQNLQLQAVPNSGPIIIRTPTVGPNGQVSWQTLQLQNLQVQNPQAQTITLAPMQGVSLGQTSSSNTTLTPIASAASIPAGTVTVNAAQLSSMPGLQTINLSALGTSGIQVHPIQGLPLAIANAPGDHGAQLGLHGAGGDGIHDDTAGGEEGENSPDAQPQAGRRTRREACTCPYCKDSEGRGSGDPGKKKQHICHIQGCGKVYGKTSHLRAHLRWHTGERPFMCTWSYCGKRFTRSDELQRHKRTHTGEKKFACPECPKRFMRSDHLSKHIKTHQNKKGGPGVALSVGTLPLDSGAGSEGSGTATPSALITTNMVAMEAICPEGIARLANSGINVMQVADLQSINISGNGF
Estrogen receptor (Homo sapiens), sequence (P03372 whole entry, looked up, the tested form may be a part): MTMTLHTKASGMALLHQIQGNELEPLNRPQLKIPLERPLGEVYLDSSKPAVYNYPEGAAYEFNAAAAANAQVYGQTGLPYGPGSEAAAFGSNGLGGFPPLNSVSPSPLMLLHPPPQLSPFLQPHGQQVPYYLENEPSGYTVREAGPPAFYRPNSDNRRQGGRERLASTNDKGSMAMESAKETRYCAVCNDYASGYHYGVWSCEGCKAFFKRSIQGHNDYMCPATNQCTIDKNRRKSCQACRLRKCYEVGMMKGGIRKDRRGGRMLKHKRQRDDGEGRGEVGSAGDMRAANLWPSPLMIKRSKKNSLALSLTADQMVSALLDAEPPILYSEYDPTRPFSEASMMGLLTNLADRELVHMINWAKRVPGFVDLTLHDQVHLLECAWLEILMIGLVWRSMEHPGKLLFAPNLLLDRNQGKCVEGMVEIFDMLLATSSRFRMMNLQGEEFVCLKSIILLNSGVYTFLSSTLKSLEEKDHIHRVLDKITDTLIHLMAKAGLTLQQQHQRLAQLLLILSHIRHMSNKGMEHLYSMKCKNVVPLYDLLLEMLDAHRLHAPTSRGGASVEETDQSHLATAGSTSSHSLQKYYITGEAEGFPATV
Signal transducer and activator of transcription 3 (Homo sapiens), sequence (P40763 whole entry, looked up): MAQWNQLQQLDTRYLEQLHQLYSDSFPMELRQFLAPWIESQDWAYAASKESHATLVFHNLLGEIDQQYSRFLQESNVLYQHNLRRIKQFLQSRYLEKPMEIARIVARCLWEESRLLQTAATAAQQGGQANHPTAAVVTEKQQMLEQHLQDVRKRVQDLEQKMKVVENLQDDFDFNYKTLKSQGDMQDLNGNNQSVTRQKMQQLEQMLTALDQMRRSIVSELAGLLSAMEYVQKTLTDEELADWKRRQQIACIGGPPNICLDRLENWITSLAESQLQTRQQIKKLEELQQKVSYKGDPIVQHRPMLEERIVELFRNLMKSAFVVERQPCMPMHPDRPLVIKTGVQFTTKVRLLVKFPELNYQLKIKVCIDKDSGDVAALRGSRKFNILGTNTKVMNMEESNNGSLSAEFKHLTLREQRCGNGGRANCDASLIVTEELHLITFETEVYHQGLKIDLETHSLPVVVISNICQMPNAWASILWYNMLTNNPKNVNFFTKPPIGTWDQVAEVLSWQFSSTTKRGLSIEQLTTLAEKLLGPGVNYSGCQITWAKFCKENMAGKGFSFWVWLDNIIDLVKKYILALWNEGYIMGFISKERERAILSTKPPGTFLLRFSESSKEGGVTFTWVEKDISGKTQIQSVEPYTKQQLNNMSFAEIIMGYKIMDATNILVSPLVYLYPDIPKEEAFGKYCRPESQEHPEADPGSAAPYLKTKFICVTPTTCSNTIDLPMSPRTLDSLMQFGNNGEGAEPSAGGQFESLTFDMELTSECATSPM
Steroid hormone receptor ERR1 (Homo sapiens), sequence (P11474 whole entry, looked up, the tested form may be a part): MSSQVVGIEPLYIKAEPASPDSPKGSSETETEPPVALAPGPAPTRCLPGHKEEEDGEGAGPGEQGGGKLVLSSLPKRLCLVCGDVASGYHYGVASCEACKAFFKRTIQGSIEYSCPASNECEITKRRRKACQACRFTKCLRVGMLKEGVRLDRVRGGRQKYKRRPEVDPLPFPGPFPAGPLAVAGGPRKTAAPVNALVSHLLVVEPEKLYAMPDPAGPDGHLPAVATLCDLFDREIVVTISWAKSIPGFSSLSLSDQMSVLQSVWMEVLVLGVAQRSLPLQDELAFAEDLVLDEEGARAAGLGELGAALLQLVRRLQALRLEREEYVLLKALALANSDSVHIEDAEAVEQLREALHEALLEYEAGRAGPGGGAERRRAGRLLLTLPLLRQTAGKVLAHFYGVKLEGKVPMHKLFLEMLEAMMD
Nuclear receptor subfamily 1 group I member 3 (Homo sapiens), sequence (Q14994 whole entry, looked up, the tested form may be a part): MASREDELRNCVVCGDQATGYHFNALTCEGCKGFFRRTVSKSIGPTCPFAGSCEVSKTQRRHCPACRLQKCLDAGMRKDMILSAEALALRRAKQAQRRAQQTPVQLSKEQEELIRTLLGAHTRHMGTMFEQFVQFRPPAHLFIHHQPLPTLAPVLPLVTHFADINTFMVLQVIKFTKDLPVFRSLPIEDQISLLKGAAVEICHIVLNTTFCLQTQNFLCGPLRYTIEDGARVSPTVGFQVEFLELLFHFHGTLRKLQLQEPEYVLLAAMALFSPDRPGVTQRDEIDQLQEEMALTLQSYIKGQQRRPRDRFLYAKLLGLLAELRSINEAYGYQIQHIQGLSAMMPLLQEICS

O=C(Nc1ccccc1SSc1ccccc1NC(=O)c1ccccc1)c1ccccc1
active: [2] 2.56 µM
not listed: [16] | [17] | [18]
inactive: all other assays above

Cc1c(C)c([N+](=O)[O-])c(C(C)(C)C)c([N+](=O)[O-])c1C
not listed: [13] | [17] | [18]
inactive: all other assays above

CCOC(=O)N1CCC(=C2c3ccc(Cl)cc3CCc3cccnc32)CC1
active: [1] 7.79 µM | [7] 7.49 µM | [8] 8.07 µM | [9] 8.84 µM | [17] 1.37 µM
not listed: [2] | [16]
inactive: all other assays above

CC(C)CCCC(C)CC=O (stereo not drawn)
not listed: [4] | [10] | [11] | [13] | [17] | [18]
inactive: all other assays above

CCCCCC/C=C\CCCCCCCC(=O)O
not listed: [6] | [10] | [11] | [12] | [13] | [15]
inactive: all other assays above

COC(=O)c1ccccc1OC
not listed: [11] | [12] | [15] | [17] | [18]
inactive: all other assays above

O=C1C=CC(=O)O1
not listed: [4] | [11] | [12] | [13] | [15] | [18]
inactive: all other assays above

COc1ccc2nc(N)sc2c1
not listed: [11] | [13] | [15] | [16] | [18]
inactive: all other assays above
